Shown are actives, neighbours in structure and some others; about 7.6% of the full set was active somewhere.
KCNH2 WT inh – qHTS for Inhibitors of KCHN2 3.1: Wildtype qHTS; AID 720551, 2013; 340,000 compounds, 0.37% hits; activity change, % at 1.84 µM; U2OS, BacMam KCNH2, thallium flux FluxOr; stronger effect = lower value;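 active means maximum activity change below -70%; inconclusive means maximum activity change between -70% and -50%; inactive means maximum activity change above -50%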; further: on the % scale 0 is the no-effect control and ±100 the full control effect
Target sequence (Q12809 whole entry, looked up): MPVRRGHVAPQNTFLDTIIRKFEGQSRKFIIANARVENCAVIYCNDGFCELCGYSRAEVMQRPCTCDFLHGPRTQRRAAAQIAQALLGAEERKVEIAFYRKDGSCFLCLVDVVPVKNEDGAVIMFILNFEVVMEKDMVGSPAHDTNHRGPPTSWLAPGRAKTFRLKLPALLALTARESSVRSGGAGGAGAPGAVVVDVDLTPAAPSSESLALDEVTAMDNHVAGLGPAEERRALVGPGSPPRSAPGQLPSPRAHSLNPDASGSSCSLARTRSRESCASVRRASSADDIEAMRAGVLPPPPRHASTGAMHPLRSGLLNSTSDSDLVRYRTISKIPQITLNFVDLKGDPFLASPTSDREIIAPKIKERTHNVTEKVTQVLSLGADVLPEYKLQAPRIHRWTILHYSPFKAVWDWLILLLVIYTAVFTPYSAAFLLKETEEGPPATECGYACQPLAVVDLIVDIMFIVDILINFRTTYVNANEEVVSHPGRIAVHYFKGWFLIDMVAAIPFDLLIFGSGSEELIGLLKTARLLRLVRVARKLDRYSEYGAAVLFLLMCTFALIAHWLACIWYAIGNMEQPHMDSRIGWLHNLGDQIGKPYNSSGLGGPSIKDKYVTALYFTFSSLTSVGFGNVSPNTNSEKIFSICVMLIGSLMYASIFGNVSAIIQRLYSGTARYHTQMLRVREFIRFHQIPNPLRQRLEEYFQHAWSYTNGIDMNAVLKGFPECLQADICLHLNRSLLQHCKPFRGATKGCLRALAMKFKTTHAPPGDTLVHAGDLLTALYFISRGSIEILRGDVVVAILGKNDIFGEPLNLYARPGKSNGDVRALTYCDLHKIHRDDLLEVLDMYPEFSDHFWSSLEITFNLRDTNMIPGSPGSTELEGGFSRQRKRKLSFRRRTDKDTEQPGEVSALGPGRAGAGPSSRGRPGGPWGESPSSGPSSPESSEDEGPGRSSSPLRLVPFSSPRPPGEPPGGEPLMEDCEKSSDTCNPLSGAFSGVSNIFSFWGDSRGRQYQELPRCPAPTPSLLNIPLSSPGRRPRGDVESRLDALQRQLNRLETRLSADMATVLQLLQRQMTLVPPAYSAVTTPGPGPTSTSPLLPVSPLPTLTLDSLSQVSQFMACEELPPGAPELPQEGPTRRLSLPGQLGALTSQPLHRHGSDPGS
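U2OS cells were transduced with wild-type KCNH2 virus (2.03 x 10^8 / mL) for 4 h at room temperature, then cultured overnight at 37 C. Thallium flux was read with FluxOr dye. Rate constants were normalized to DMSO controls.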
KB-3-1 tox – qHTS assay for MDR1-selective chemotherapeutics: Primary screen using the parental adenocarcinoma cell KB-3-1. KB-3-1 viability, CellTiter-Glo ATP luminescence, 72 h. Potency, µM (titrated, usually from 46.1 µM), most hits filed as cytotoxic. 400,000 compounds, 1.4% hits. AID 1347075, 2019; further: potency means the concentration at half of the fitted maximal effect; on the % scale 0 is the no-effect control and ±100 the full control effect; nearly all actives have a fitted effect of over 60% in size
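Here the drug-naive KB-3-1 line serves as comparator for MDR sub-line selectivity; cells received compound titrations, 72 h at 37 °C, then CellTiter-Glo readout.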
KB-V1 cytotox – qHTS assay for MDR1-selective chemotherapeutics: Primary screen using the drug-selected MDR subline cells KB-V1. 400,000 compounds, 3.4% hits. KB-V1 MDR cells viability, CellTiter-Glo, 72 h. Potency, µM (doses to about 46.1 µM), usual class: cytotoxic; further: potency means the concentration at half of the fitted maximal effect; on the % scale 0 is the no-effect control and ±100 the full control effect; nearly all actives have a fitted effect of over 60% in size
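Drug-selected KB-V1 cells, grown in DMEM lacking phenol red with 10% FBS, receive compound titrations; after three days at 37 degrees C, surviving cell ATP is quantified by CellTiter-Glo luminescence and responses normalized and curve-fitted.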
MCF10A rerep – A quantitative high throughput screen for small molecules that induce DNA re-replication in MCF 10a normal breast cells | 350,000 compounds, 2.9% hits | MCF 10A DNA re-replication, Hoechst nuclear intensity, 48 h | AID 624296, 2012 | Potency, µM (highest dose often 46.1 µM), without a hit: top-dose activity, positive = re-replication, most hits filed as activators; further: potency means the concentration at half of the fitted maximal effect; % of control where 0% means no effect; nearly all actives have a fitted effect of over 50% in size
SW480 rerep – A quantitative high throughput screen for small molecules that induce DNA re-replication in SW480 colon adenocarcinoma cells. SW480 DNA re-replication, Hoechst DNA content imaging, 48 h. Potency, µM (highest dose often 46.1 µM), for inactives: at the highest dose re-replication activation, actives largely listed as activators. 340,000 compounds, 1.8% hits. AID 624297, 2012; further: potency means the concentration at half of the fitted maximal effect; % of control where 0% means no effect; nearly all actives have a fitted effect of over 55% in size
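Hoechst fluorescence of nuclei (405 nm excitation, 500-530 nm emission) measured by plate-scanning imager after 48 hr compound exposure at 37 C; re-replication scored as increased number of nuclei with elevated intensity.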
KCNH2 3.1 block – qHTS for Inhibitors of KCHN2 3.1: Mutant qHTS; Potassium voltage-gated channel subfamily H member 2, brain isoform KCNH2 3.1 (human); U2OS KCNH2 3.1, thallium flux FluxOr; stronger effect = lower value; activity change, % (tested at about 1.8 µM); 340,000 compounds, 0.95% hits;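 active means maximum activity change below -70%; inconclusive means maximum activity change from -70% to -50%; inactive means maximum activity change above -50%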;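 further: thallium influx rate constant from kinetic fluorescence after stimulation buffer; on the % scale 0 is the no-effect control and ±100 the full control effect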
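Thallium flux via FluxOr fluorescence (Red40 quencher, 45 min loading) in U2OS cells virally expressing the KCNH2 3.1 isoform (1.77 x 10^8 /mL virus, overnight at 37 C). Rate constants from 2-min kinetic reads post-stimulation, normalised to positive and negative controls.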
An asterisk follows results filed as active; i = inactive; ? = inconclusive; . = not tested or not shown; [ ] = another dose, or the depositor's remark. Unless noted, the call rests on the fitted dose curve; in most records, active means well fitted curve in the direction sought with a large enough effect; inconclusive means small, poorly fitted or top-dose-only effect, or another doubt; inactive means no such curve, though single readings can be large; an effect the other way counts as inactive or inconclusive.

SMILES	KCNH2 WT inh	KB-3-1 tox	KB-V1 cytotox	MCF10A rerep	SW480 rerep	KCNH2 3.1 block
COc1ccc(CCNC(=O)c2c([S-])n(-c3ccc(C)cc3)c3cccc[n+]23)cc1	0	12µM*	i	11%	?	1
Cc1ccc(C)c(OCc2cc(C(=O)N3CCOCC3)no2)c1	8	i	i	18µM*	28%	6
C[C@H]1CN([C@@H](C)CO)C(=O)c2cc(NC(=O)Cc3ccccc3)ccc2O[C@H]1CN(C)Cc1ccccc1	2	i	i	9%	-3%	-13
O=C(Nc1ccc(OC(F)F)cc1)c1cc[n+]([O-])cc1	-2	i	i	-3%	-2%	-11
CCOc1ccc(CCn2c(-c3ccco3)nc3ccccc3c2=O)cc1OCC	6	?	7.3µM*	?	?	-5
CCOc1ccc(NC(=O)c2cc(SC)ccc2Cl)cc1	19	?	?	?	?	4
Cc1cc(NC(=O)c2noc3c2CCCC3)nn1Cc1ccc(Cl)cc1	-4	?	18µM*	-6%	17%	-12
COc1cccc(OC)c1C(=O)NC(=O)Nc1c(C)cccc1C	21	i	i	12%	1%	0
COc1ccc(NS(=O)(=O)c2cccc(NC(=O)CCC(=O)c3cccs3)c2)cc1	-4	i	i	20%	-5%	9
O=C(NC(Cc1ccccc1)C(=O)O)c1ccco1 (configuration not stated)	-8	i	i	1%	?	-15
COc1ccc(C(O)c2nc(-c3ccoc3)cs2)cc1 (configuration not stated)	.	i	i	.	.	.
COc1ccc(-c2coc3cc4oc(=O)cc(C)c4cc23)cc1F	21	i	?	5.2µM*	?	4
Cc1c(C(=O)N(C)C)c2ccc(Cl)cc2n1O	0	i	i	8%	6%	-107*
COc1ccc(F)cc1S(=O)(=O)N1CCC2(CC1)OCCN2S(=O)(=O)c1cccs1	18	i	?	4%	0%	-5
Cn1ncc(N=Cc2ccccc2)c1C(N)=O	-5	i	?	1%	-1%	2
O=C(Cc1csc(Nc2nc(=S)[nH]c3ccccc23)n1)N1CCN(c2cccc(C(F)(F)F)c2)CC1	2	13µM*	23µM*	?	9%	-1
Nc1ccc2ncccc2c1	2	i	i	-17%	1%	-118*
CC(C)CN1CCNC(=O)C1CC(=O)NCCc1cnn(-c2ccccc2)c1 (configuration not stated)	3	i	i	-4%	-3%	-114*
O=C(CSc1nnc2ccc(-c3ccc(Br)cc3)nn12)NCC1CCCO1 (configuration not stated)	-3	i	i	-12%	?	-3
COc1ccc(S(=O)(=O)N2c3cc(C)ccc3OCC2C(C)(C)C)cc1 (configuration not stated)	4	5.8µM*	5.2µM*	2.6µM*	5.8µM*	12
O=C(CSc1ccc(F)cc1)N1CCC(c2nc3ccccc3s2)CC1	0	i	i	-3%	5%	-11
COc1cc(/C=C/C(=O)OCC(=O)Nc2nnc(-c3ccccc3)o2)cc(OC)c1OC	-10	i	12µM*	?	-4%	9
Cc1ccc(S(=O)(=O)CC(C)N2CCOCC2)c(S(=O)(=O)CC(C)N2CCOCC2)c1 (configuration not stated)	-224*	i	i	-1%	-17%	8
O=C(CC1Sc2ncnn2C1=O)Nc1ccccc1 (configuration not stated)	4	i	i	?	?	-8
COC(=O)Cn1cc(/C=C/c2cc[n+](C)cc2)c2ccccc21	0	i	?	-2%	-15%	-28
SMILES	KCNH2 WT inh	KB-3-1 tox	KB-V1 cytotox	MCF10A rerep	SW480 rerep	KCNH2 3.1 block
Cc1ccc(OCCC(=O)N2CCN(c3ccc(O)cc3)CC2)cc1	-3	?	i	?	7.3µM*	15
CC(C)N1C(=O)S/C(=C/c2ccc3c(c2)n(C)c(=O)n3C)C1=O	-7	i	?	?	?	-11
COc1ccc(NC(=O)CSc2nnc3ccc(-c4ccccn4)nn23)cc1OC	-6	i	i	6%	-4%	5
CCOC(=O)N1CCc2c(sc3c2C(=O)NC(c2cc(OC)c(OC)c(OC)c2)N3)C1 (configuration not stated)	.	16µM*	i	.	.	.
O=C(CNCc1ccccc1)Nc1cccc(Cl)c1Cl	13	i	i	24%	3%	2
Cc1[nH][nH]c(=O)c1C(c1ccc(-c2ccc(Cl)c(Cl)c2)o1)c1c(C)[nH][nH]c1=O	2	i	i	2.9µM*	14%	8
NC(=O)OC[C@H](O)COc1ccc(Cl)cc1	.	.	.	9%[20.6 µM]	0%[20.6 µM]	.
Cc1ccc(C(=O)c2sc(Nc3ccc(F)cc3)nc2N)c(C)c1	.	i	i	.	.	.
Cc1ccccc1NS(=O)(=O)c1ccc(C(=O)NCC(c2ccco2)N(C)C)cc1 (configuration not stated)	1	i	15µM*	?	2%	-7
Cc1nnc2n(c1=O)C(CS(=O)(=O)c1ccccc1)CS2 (configuration not stated)	3	i	i	0%	-9%	-16
O=C(Nc1ccc2ncccc2c1)c1cc(Cl)ccc1Cl	5	i	i	-8%	3%	2
Cc1cccn2c(=O)c3cc(C(=O)NCC4CCCO4)c(=N)n(Cc4cccnc4)c3nc12 (configuration not stated)	-5	i	i	13µM*	9.2µM*	-16
Cc1ccc(-c2cc(NC=O)c3ncc(-c4cnn(C)c4)n3c2)cc1	.	10µM*	5.8µM*	.	.	.
Cc1ccc(N(C)C(=O)Cn2ncc3c([nH]c4ccccc43)c2=O)cc1C	.	i	i	.	.	.
